# Compounds with a hit are over-represented: about 28% of the library has one in this group of screens.
# CYP2C19 activ – human CYP2C19 activators, primary screen, biochemical, luminescence; AID 1025, 2008; recombinant CYP2C19, luciferin-H EGE luminescence; active compounds read high; 0 = fully inhibited enzyme, 1 = untreated enzyme; 96,000 tested, under 10 active; activation factor at 5 µM; Cytochrome P450 2C19 (Homo sapiens), P33261;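 active = activation factor of at least 2 at 5 µM in the primary screen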;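 also: 0 = wells with 2.5 mM tranylcypromine and 1 = vehicle-only wells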
# CYP2C9 activ – human CYP2C9 activators, primary screen, biochemical, luminescence | Cytochrome P450 2C9 (Homo sapiens), P11712 | recombinant CYP2C9, luciferin-H conversion; active compounds read high; factor 1 = untreated enzyme, 0 = blocked | activation factor at 5 µM | actives 1.4% (n = 96,000);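 active = activation factor of 2 or more for CYP2C9 at a 5 µM dose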;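 also: 0 = sulfaphenazole-blocked wells and 1 = vehicle-only wells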
# CYP2C9 inh – blockers of cytochrome P450 2C9 activity – biochemical, luminescence, ADME assay, primary screen. CYP2C9 Supersomes, luciferin-H conversion. AID 777, 2007. actives 20% (n = 96,000). inhibition, % at 5 µM. P11712;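 active = blocking of liver enzyme CYP2C9 beyond about 50% at 5 µM, limit read from the data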
# CYP2C19 inh – blockers of cytochrome P450 2C19 activity – biochemical, luminescence, ADME assay, primary screen | P33261 | CYP2C19 Supersomes, luciferin-H EGE luminescence, 30 min | inhibition, % at 5 µM | actives 21% (n = 96,000) | AID 778, 2007;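 active = CYP2C19 inhibition above a set limit at 5 µM in the primary screen, cut at about 50% in these data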;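 also: plate controls were negative control wells for no effect and 2.5 mM tranylcypromine positive control for full effect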
# Pyk2 oligo antag – antagonists of Pyk2 self-association, primary screen, Q293 cells, FERM NanoBiT luminescence, HTS | actives 0.83% (n = 99,000) | AID 1347419, 2020 | active compounds read low | z-score (the deposit names both 25 µM and 10 µM) | Protein-tyrosine kinase 2-beta (Homo sapiens), Q14289;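 active = Z-score of -3 or lower, scaled per plate to the spread of control and sample wells; inactive = z-score above -3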;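 also: negative z-score means lost luminescence so less FERM oligomerization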
# Target sequence (Q14289 whole entry, looked up): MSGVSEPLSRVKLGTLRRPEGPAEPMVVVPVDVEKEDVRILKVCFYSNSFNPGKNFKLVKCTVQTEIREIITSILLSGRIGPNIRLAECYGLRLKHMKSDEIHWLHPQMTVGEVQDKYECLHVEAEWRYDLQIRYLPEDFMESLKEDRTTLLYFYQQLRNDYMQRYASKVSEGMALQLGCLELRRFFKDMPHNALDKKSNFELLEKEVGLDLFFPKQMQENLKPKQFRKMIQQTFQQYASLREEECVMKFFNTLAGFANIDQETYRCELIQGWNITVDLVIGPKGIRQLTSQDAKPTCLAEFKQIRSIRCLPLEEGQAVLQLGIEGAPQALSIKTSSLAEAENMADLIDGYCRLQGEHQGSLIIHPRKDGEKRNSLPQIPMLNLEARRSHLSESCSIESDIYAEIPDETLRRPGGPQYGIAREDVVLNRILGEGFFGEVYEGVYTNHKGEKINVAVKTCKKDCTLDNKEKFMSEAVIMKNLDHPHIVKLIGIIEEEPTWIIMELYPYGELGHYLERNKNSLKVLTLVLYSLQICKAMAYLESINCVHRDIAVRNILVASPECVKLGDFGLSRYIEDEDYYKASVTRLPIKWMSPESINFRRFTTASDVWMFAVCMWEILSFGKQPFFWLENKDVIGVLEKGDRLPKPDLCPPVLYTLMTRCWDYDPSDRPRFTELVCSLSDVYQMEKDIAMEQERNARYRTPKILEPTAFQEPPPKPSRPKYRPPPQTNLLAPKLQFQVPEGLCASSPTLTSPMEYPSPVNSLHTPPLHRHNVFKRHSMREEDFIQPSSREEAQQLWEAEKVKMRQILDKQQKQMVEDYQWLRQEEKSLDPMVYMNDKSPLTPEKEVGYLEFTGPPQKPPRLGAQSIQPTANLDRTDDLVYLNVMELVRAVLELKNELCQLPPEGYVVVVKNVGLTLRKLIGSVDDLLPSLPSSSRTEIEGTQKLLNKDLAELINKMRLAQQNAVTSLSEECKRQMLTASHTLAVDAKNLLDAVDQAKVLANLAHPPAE
# Numbers without * were called inactive; x = not tested or not shown.
SMILES,CYP2C19 activ,CYP2C9 activ,CYP2C9 inh,CYP2C19 inh,Pyk2 oligo antag
CCN(C(=O)Cc1c(C(=O)O)[nH]c2ccccc12)c1cc(OC)ccc1OC,1.2,0.9,13.9,-17.9,-0.59
Fc1ccc(Oc2nccc(-c3ccc(Cl)cc3)n2)cc1,0.6,0.9,8.3,40.0,0.64
O=C(CCN1C(=O)COc2ccccc21)NCCN1CCN(c2cccc(Cl)c2)CC1,0.9,1,2.2,13.8,0.48
O=C(NCc1ccc2c(c1)OCO2)c1ccc(COc2cccc(Cl)c2)o1,0.4,0.1,88.2*,64.1*,0.23
S=c1nc(-c2ccco2)[nH][nH]1,1,1,3.5,2.4,-0.48
COCCN(C(=O)CNC(=O)c1ccco1)C(C(=O)NC1CCCCC1)c1cccs1 (stereo not drawn),x,x,x,x,0.01
CCOc1ccc(-c2nnn(CC(=O)c3cc(OC)ccc3OC)n2)cc1,0.9,1.6,-56.6,12.4,-1.09
CC1(C)CC(=O)C=C(Nc2ccccc2F)C1,0.5,0.8,17.0,49.2,0.43
Cc1ccc(S(=O)(=O)N2CCN(c3ccc4nnc(-c5ccccc5)n4n3)CC2)cc1,0.1,0,99.1*,94.8*,x
CC(=O)Nc1cc(C(=O)OCC(=O)c2ccc(Cl)cc2Cl)ccc1C,0.7,2*,-101.5,33.6,0.58
CS(=O)(=O)N(CC(=O)N/N=C/c1cc2c(cc1Br)OCO2)c1ccccc1Br,0.6,0.5,46.4,42.7,-2.87
Cc1cc(C)c(S(C)(=O)=O)c(Oc2ccccc2C)n1,0.8,0.9,8.5,21.5,-0.13
O=C(CCCNS(=O)(=O)c1cccc2nsnc12)NC1CCCCC1,1.1,1.1,-10.0,-6.1,0.44
O=C(O)C1CCCN1S(=O)(=O)c1cc(Cl)ccc1Cl (stereo not drawn),0.9,2.2*,-115.7,5.1,0.94
Cc1ccc(-c2n[nH]c3c2CCC3)cc1,0.3,0.6,43.0,66.1*,-0.61
Cc1ccc(CNC(=O)CN(Cc2ccccc2)S(C)(=O)=O)cc1,x,x,x,x,1.04
COC(=O)c1sc2cc(C(F)(F)F)cnc2c1-c1cccnc1,0.6,0.5,51.7*,38.4,-0.28
Cc1ccc(NC(=O)NCc2ccc3c(c2)OCO3)cc1,0.5,0.7,31.2,51.4*,0.13
Cc1ccc2c(c1)N(CCC(=O)NCc1ccccn1)C(=O)CO2,0.4,1.1,-13.5,55.0*,1.68
Cc1nc(CCNC(=O)Cc2ccc(Cl)cc2)cs1,0.4,0.7,26.8,56.3*,x
CO/N=C/c1ccc(Oc2ccc(C)cc2)nc1,0.7,1.3,-26.1,31.9,-0.09
Cc1cc(NC(=O)CCC(=O)N(CC(=O)NC2CCCC2)c2cccc(C)c2C)no1,x,x,x,x,0.09
O=C(c1ccco1)N(CCC(c1ccccc1)c1ccco1)Cc1ccc(F)cc1 (stereo not drawn),0.7,0.1,85.3*,34.0,-0.66
O=C1c2ccccc2C(=O)c2c(NCc3cccnc3)cccc21,0,0.2,79.4*,98.6*,-0.71
O=C(Oc1ccc(N(Cc2cccs2)C2=NS(=O)(=O)c3ccccc32)cc1)c1ccco1,x,x,x,x,-2.24
SMILES,CYP2C19 activ,CYP2C9 activ,CYP2C9 inh,CYP2C19 inh,Pyk2 oligo antag
CSc1nc(Cl)cc(N(CCO)CCO)n1,1,1.3,-31.7,-3.5,0.54
CCN(CC)S(=O)(=O)c1cccc2cc(C(=O)O)c(O)cc12,1,0.3,71.1*,4.0,-0.83
COc1ccc2c(c1)C(=O)CC(c1ccccc1F)O2 (stereo not drawn),0.1,1.1,-13.1,86.8*,-0.13
c1ccc2c(c1)OCC(c1nnc3n1-c1ccccc1SC3)O2 (stereo not drawn),0,0.2,84.8*,95.8*,-1.37
CC(c1ccccc1)C(CC(=O)O)C(=O)NC1CCCCC1 (stereo not drawn),0.9,1.3,-25.8,6.9,x
CC(C)(C)c1ccc(C(=O)N2CCC(C(=O)NCc3ccncc3)CC2)cc1,0.6,0.4,55.0*,38.7,2.38
CNCc1ccc(OCc2ccccc2)c(OC)c1,0.7,1,3.0,32.6,0.9
COc1ccc(OC)c(S(=O)(=O)N2CCC(C(=O)NCCc3ccc(OC)c(OC)c3)CC2)c1,0.4,0.8,15.3,61.0*,0.09
